In the library only some 3.2% were active in any assay of this set; here they are far more common.
Sm TGR inh – qHTS Assay for the Inhibitors of Schistosoma Mansoni Peroxiredoxins; 360,000 compounds, 3% hits; Schistosoma mansoni thioredoxin glutathione reductase (TGR), Q962Y6; Potency, µM (series often up to 114 µM), for inactives: at the top dose activity change, negative = inhibition, most hits filed as inhibitors; purified TGR, DTNB reduction, TNB absorbance 405 nm; further: nearly all actives have a fitted effect of over 60% in size
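TGR 20 nM + NADPH 100 uM (dispensed conc.), cpd preinc 15 min RT; start with NADPH (500 uM addition) then DTNB (15 mM addition). Kinetic TNB absorbance, 405 nm filter. Four-parameter Hill fit across titration.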
AMA1 RON2 block – qHTS for Inhibitors of AMA1-RON; Towards Development of Antimalarial Drug Lead: Primary Screen | AlphaScreen AMA1-biotinylated RON2 peptide binding | Potency, µM (doses to about 58.2 µM), inactives show top-dose activity change, negative = inhibition, hits mostly inhibitors | 360,000 compounds, 0.2% hits | AID 720542, 2013;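 further: 0% = vehicle wells and -100% = peptide control; nearly all actives have a fitted effect of over 45% in size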
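AMA1 (3D7) with his tag at 25 nM final met compounds first, then biotinylated RON2 peptide at 25 nM; detection used donor plus acceptor beads, 10 µg/mL apiece, read by AlphaScreen after 30 min at room temperature.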
AmpC no deterg – qHTS Inhibitors of AmpC Beta-Lactamase (assay without detergent); 330,000 compounds, 0.52% hits; P00811; AmpC nitrocefin hydrolysis, absorbance 480 nm, 0.0001% Triton; Potency, µM (doses to about 57.1 µM), without a hit: top-dose activity change, negative = inhibition, actives largely listed as inhibitors;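 further: plate controls were no compound for no effect and no enzyme for full effect; nearly all actives have a fitted effect of over 20% in size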
Target sequence (P00811 whole entry, looked up): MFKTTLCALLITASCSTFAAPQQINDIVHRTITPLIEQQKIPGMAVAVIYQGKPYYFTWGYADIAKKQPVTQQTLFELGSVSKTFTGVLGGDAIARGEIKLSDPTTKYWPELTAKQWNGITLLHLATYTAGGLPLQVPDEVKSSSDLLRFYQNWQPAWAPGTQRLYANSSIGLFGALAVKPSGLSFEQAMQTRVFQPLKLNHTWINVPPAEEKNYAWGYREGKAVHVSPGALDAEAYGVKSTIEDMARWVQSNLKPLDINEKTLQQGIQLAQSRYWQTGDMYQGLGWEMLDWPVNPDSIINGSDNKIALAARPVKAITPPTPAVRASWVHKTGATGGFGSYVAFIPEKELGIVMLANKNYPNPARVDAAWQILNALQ
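AmpC (5.3 nM in the dispensed reagent) in 20 mM phosphate pH 7.0 with 0.01% (detergent screen) or 0.0001% Triton X-100 was preincubated with compounds for 15 min at room temperature. Nitrocefin was then added from an 800 uM solution, and hydrolysis was followed at 480 nm.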
AmpC inh detg – qHTS Inhibitors of AmpC Beta-Lactamase (assay with detergent). P00811. AmpC hydrolysis of nitrocefin, absorbance 480 nm, 0.01% Triton. Potency, µM (doses to about 114 µM), for inactives: top-dose activity change, negative = inhibition, actives largely listed as inhibitors. 370,000 compounds, 0.041% hits;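 further: 0% = no-compound wells and -100% = no-enzyme wells; nearly all actives have a fitted effect of over 25% in size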
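20 mM phosphate pH 7.0 + 0.01% (detergent screen) or 0.0001% Triton X-100; 5.3 nM AmpC reagent; cpd preinc 15 min RT; nitrocefin (800 uM stock) to start; A480 q20 s × 4 min; Activity was normalised to no-enzyme and no-compound control wells.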
RE007 growth inh – qHTS Assay for Inhibitors of the HIV-1 protein Vpr. 360,000 compounds, 0.21% hits. Potency, µM (top dose mostly 92.2 µM), for the others: at the top dose activity change, negative = less growth, most hits filed as inhibitors. S. pombe RE007 Vpr strain, BacTiter-Glo ATP luminescence, 24 h; active means well fitted falling curve with a large enough effect; inconclusive means small, poorly fitted or top-dose-only effect; inactive means no such curve, though single readings can be large or run the other way; further: nearly all actives have a fitted effect of over 50% in size
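Fission yeast RE007 carrying one integrated HIV-1 vpr copy, seeded at OD 0.01 in PMG+AL medium with 23 nL pinned compound. Grown 24 h at 30 degrees; viability read by BacTiter-Glo luminescence after 5 min.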
* marks the source's active call; other numbers are inactive results; [ ] = remark or other dose. Unless noted, the call rests on the fitted dose curve; in most records, active means well fitted curve in the direction sought with a large enough effect; inconclusive means small, poorly fitted or top-dose-only effect, or another doubt; inactive means no such curve, though single readings can be large; an effect the other way counts as inactive or inconclusive. Unless noted, on the % scale 0 is the no-effect control and ±100 the full control effect; potency means the concentration at half of the fitted maximal effect.

How did Cc1ccc(CNC(=O)c2cccc(NC(=O)N3CCSc4ncccc43)c2)cc1 do in these assays?
Sm TGR inh: 3%; AmpC inh detg: 1%

Results for COc1ccc(CCNC(=O)c2sc3nc4n(c(=O)c3c2C)CCCC4)cc1OC ?
Sm TGR inh: 35µM*; AmpC inh detg: 11%

How did CC(=O)N1CCc2cc(C(=O)CN3CCN(c4ccccc4F)CC3)ccc21 do in these assays?
Sm TGR inh: inconclusive; AMA1 RON2 block: 3%; AmpC no deterg: 2%; AmpC inh detg: inconclusive; RE007 growth inh: 1%

How did CCOc1ccc(C2c3c(oc4ccccc4c3=O)C(=O)N2CCCN2CCOCC2)cc1OCC (stereo unspecified) do in these assays?
Sm TGR inh: 22µM*; AMA1 RON2 block: 12%; AmpC no deterg: 56%; AmpC inh detg: inconclusive; RE007 growth inh: 8%

How did CC(=O)Nc1nc(-c2ccccc2)cc(-c2ccco2)c1C#N do in these assays?
Sm TGR inh: inconclusive; AMA1 RON2 block: -2%; AmpC no deterg: -16%; AmpC inh detg: 9%; RE007 growth inh: 4%

How did Cc1ccc(S(=O)(=O)NCC(c2ccco2)N2CCN(c3ccccc3F)CC2)cc1 (stereo unspecified) do in these assays?
Sm TGR inh: 5%; AmpC inh detg: 3%

How did C=CCN1CC[C@]23c4c5ccc(O)c4OC2C(=O)CC[C@@]3(O)C1C5 (stereo partly specified) do in these assays?
Sm TGR inh: 40µM*; AMA1 RON2 block: 10%; AmpC no deterg: -13%; AmpC inh detg: -10%; RE007 growth inh: 2%

What do the screens show for `Oc1c(C(c2ccccc2F)N2CCOCC2)sc2nc(-c3ccco3)nn12` (stereo unspecified)?
Sm TGR inh: 14%; AmpC inh detg: 4%

Results for Cc1noc2ncnc(N3CCCC(C(=O)Nc4cccc(C(F)(F)F)c4)C3)c12 (stereo unspecified) ?
Sm TGR inh: 2%; AmpC inh detg: 0%

Results for COc1ccc(C(=O)/C=C/C(=O)N(CC(=O)NC2CCCCC2)CC2CCCO2)c(O)c1 (stereo unspecified) ?
Sm TGR inh: 1.3µM*; AMA1 RON2 block: -9%; AmpC no deterg: 180%; AmpC inh detg: 4%; RE007 growth inh: -2%

Results for Cc1ccc(NCc2ccc(O)c3ncccc23)cc1C ?
Sm TGR inh: -2%; AMA1 RON2 block: 29%; AmpC no deterg: -14%; AmpC inh detg: -1%; RE007 growth inh: -27%

What do the screens show for `Cc1cc(C(=O)OCC(=O)Nc2sc3c(c2C#N)CCC(C)C3)c2ccccc2n1` (stereo unspecified)?
Sm TGR inh: -11%; AMA1 RON2 block: -8%; AmpC no deterg: 14µM*; AmpC inh detg: 2%; RE007 growth inh: -13%

Results for O=[N+]([O-])c1ccc(N2CCOCC2)cc1O ?
Sm TGR inh: -1%; AMA1 RON2 block: 5%; AmpC no deterg: -3%; AmpC inh detg: 11%; RE007 growth inh: 3%

How did COc1cc(CN2CCN(CCCc3ccccc3)C(CCO)C2)cc(OC)c1O (stereo unspecified) do in these assays?
Sm TGR inh: 20µM*; AMA1 RON2 block: -4%; AmpC no deterg: 19%; AmpC inh detg: -15%; RE007 growth inh: 18%

What do the screens show for `Oc1ccc(Br)cc1CNc1cnc2ccccc2c1`?
Sm TGR inh: -19%; AMA1 RON2 block: 9%; AmpC no deterg: 18µM*; AmpC inh detg: -3%; RE007 growth inh: -14%

How did CC(=O)Nc1ccc(/C=N/NC(=O)c2cc(-c3ccco3)nc3ccccc23)cc1 do in these assays?
Sm TGR inh: 14µM*; AMA1 RON2 block: 5%; AmpC no deterg: -40%; AmpC inh detg: -5%; RE007 growth inh: 32%

Results for O=C(CS(=O)(=O)c1cccc2nsnc12)N1CCN(c2cccc(C(F)(F)F)c2)CC1 ?
Sm TGR inh: 5%; AmpC inh detg: 0%

How did COC(=O)c1ccc(CSc2ccc3nnc(-c4cccnc4)n3n2)o1 do in these assays?
Sm TGR inh: 40µM*; AmpC no deterg: -7%; AmpC inh detg: inconclusive

Results for COc1ccc(S[C@@H](CCN2CC[C@H](C)CCC2=O)c2ccccc2)cc1 ?
Sm TGR inh: 40µM*; AMA1 RON2 block: 6%; AmpC no deterg: 120%; AmpC inh detg: 11%; RE007 growth inh: 17%

Results for O=C(N/N=C/c1ccc(N2CCCCC2)o1)c1ccccc1[N+](=O)[O-] ?
Sm TGR inh: 4µM*; AMA1 RON2 block: 21%; AmpC no deterg: -17%; AmpC inh detg: inconclusive

Results for CCc1ccc(NC(=O)c2cnc3scc(C)n3c2=O)cc1 ?
Sm TGR inh: -1%; AMA1 RON2 block: 12%; AmpC no deterg: 35µM*; AmpC inh detg: inconclusive; RE007 growth inh: -8%

How did Cc1ccc(-n2nc3c(N4CCCC(C(=O)NCCc5ccccc5)C4)nnc(C)c3c2C)cc1 (stereo unspecified) do in these assays?
Sm TGR inh: -13%; AmpC inh detg: 6%

How did COC(=O)c1[nH]c2cc(OC)ccc2c1NC(=O)c1c(F)cccc1F do in these assays?
Sm TGR inh: 0%; AMA1 RON2 block: -6%; AmpC no deterg: -18%; AmpC inh detg: 4%; RE007 growth inh: 6%

What do the screens show for `O=C1NC(=O)C(=Cc2ccc(SC3CCCCC3)o2)C(=O)N1`?
Sm TGR inh: 40µM*; AMA1 RON2 block: 0%; AmpC no deterg: -50%; AmpC inh detg: -8%; RE007 growth inh: -11%

How did O=C(COC(=O)c1cncc(Br)c1)NCc1ccco1 do in these assays?
Sm TGR inh: 25µM*; AMA1 RON2 block: -16%; AmpC no deterg: 4%; AmpC inh detg: -2%; RE007 growth inh: -19%

What do the screens show for `CCOC(=O)c1ccc(NC(=O)CC2NCCNC2=O)cc1` (stereo unspecified)?
Sm TGR inh: 0%; AMA1 RON2 block: -13%; AmpC no deterg: -11%; AmpC inh detg: inconclusive; RE007 growth inh: 7%

What do the screens show for `Cc1cc(C)c2oc(-c3cccc(NC(=O)COc4ccccc4Cl)c3C)nc2c1`?
Sm TGR inh: 3%; AmpC inh detg: -3%

Results for O=C(O)c1cc(O)c2c(c1)[C@H]([C@H]1c3cc(C(=O)O)cc(O)c3C(=O)c3c(O[C@@H]4O[C@H](CO)[C@@H](O)[C@H](O)[C@H]4O)cccc31)c1cccc(OC3O[C@H](CO)[C@@H](O)[C@H](O)[C@H]3O)c1C2=O (stereo partly specified) ?
Sm TGR inh: inconclusive; AMA1 RON2 block: 0.89µM*; AmpC no deterg: 1µM*; AmpC inh detg: 4%; RE007 growth inh: 21%[18.4 µM]

How did COc1cccc(CN2CCNC(=O)C2CC(=O)O)c1OC (stereo unspecified) do in these assays?
Sm TGR inh: 40µM*; AMA1 RON2 block: 77%; AmpC no deterg: -18%; AmpC inh detg: -2%; RE007 growth inh: -7%

How did Cc1ccccc1S(=O)(=O)Cc1ccc(C(=O)N(C)C2CCCCC2)o1 do in these assays?
Sm TGR inh: 25µM*; AMA1 RON2 block: 11%; AmpC no deterg: 41%; AmpC inh detg: 1%; RE007 growth inh: 10%

Results for COc1ccc(NC(=O)C2CCN(S(=O)(=O)c3c(C)noc3/C=C/c3ccco3)CC2)cc1 ?
Sm TGR inh: -13%; AmpC inh detg: 3%
